Reference: PubChem BioAssay AID1159580 (chemical genetic matrix, 2015)
Screen size: about 5,500 compounds; about 2,000 (36%) were called active. About 18% were inconclusive and are not listed. Cut-off read from the data, not from the text of the source: active = normalized growth mostly below about 0.91 (no sharp cut-off); inconclusive = no clear call, values can overlap the other calls; inactive = mostly above about 0.92. The list shows a part of the results.

Test: chemical genetic growth profiling, strain panel (AID 1159580);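 note: tested at 20 µM; growth read once vehicle control cultures reached saturation at 30 °C; 1 = growth at the plate median or of vehicle wells; lower values mean less growth of the strain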
Settings: S. cerevisiae deletion strains, growth OD

Measured: normalized growth

N#CCCCCOc1ccc2c(=O)cc(-c3ccccc3)oc2c1
active: locus YPL256C, strain CLN2, stronger effect = lower value 1.15 [resistant]
inactive: locus YAR019C, strain CDC15, stronger effect = lower value 0.99 | locus YBL105C, strain PKC1, stronger effect = lower value 0.978 | locus YBR135W, strain CKS1, stronger effect = lower value 0.977 | locus YBR136W, strain MEC1, stronger effect = lower value 0.977 | locus YBR160W, strain CDC28, stronger effect = lower value 0.977 | locus YDL017W, strain CDC7, stronger effect = lower value 0.988 | locus YDL028C, strain MPS1, stronger effect = lower value 0.981 | locus YDL101C, strain DUN1, stronger effect = lower value 0.972 | locus YDL108W, strain KIN28, stronger effect = lower value 0.977 | locus YDL132W, strain cdc53, stronger effect = lower value 0.971 | locus YDL214C, strain PRR2, stronger effect = lower value 0.946 | locus YDR052C, strain DBF4, stronger effect = lower value 0.989 | locus YDR054C, strain cdc34, stronger effect = lower value 0.988 | locus YDR226W, strain ADK1, stronger effect = lower value 0.977 | locus YDR477W, strain SNF1, stronger effect = lower value 0.959 | locus YER123W, strain YCK3, stronger effect = lower value 0.954 | locus YER133W, strain GLC7, stronger effect = lower value 0.972 | locus YFL009W, strain cdc4, stronger effect = lower value 0.979 | locus YFL029C, strain CAK1, stronger effect = lower value 0.989 | locus YFR003C, strain YPI1, stronger effect = lower value 0.981 | locus YFR019W, strain FAB1, stronger effect = lower value 0.961 | locus YFR028C, strain CDC14, stronger effect = lower value 0.974 | locus YGR040W, strain KSS1, stronger effect = lower value 0.94 | locus YGR052W, strain FMP48, stronger effect = lower value 0.972 | locus YGR092W, strain DBF2, stronger effect = lower value 0.938 | locus YHR030C, strain SLT2, stronger effect = lower value 1.08 | locus YHR079C, strain IRE1, stronger effect = lower value 1.08 | locus YHR082C, strain KSP1, stronger effect = lower value 1.07 | locus YHR205W, strain SCH9, stronger effect = lower value 0.976 | locus YIL147C, strain SLN1, stronger effect = lower value 0.974 | locus YJL095W, strain BCK1, stronger effect = lower value 0.933 | locus YJL128C, strain PBS2, stronger effect = lower value 0.938 | locus YJL157C, strain FAR1, stronger effect = lower value 0.971 | locus YJR016C, strain ILV3, stronger effect = lower value 0.967 | locus YJR066W, strain TOR1 (second series), stronger effect = lower value 0.914 | locus YJR066W, strain TOR1, stronger effect = lower value 1.04 | locus YKL048C, strain ELM1, stronger effect = lower value 0.966 | locus YKL067W, strain YNK1, stronger effect = lower value 0.956 | locus YKL101W, strain HSL1, stronger effect = lower value 0.936 | locus YKL193C, strain SDS22, stronger effect = lower value 0.969 | locus YKL203C, strain TOR2, stronger effect = lower value 1.01 | locus YLR113W, strain HOG1, stronger effect = lower value 0.955 | locus YLR133W, strain CKI1, stronger effect = lower value 0.965 | locus YLR403W, strain SFP1, stronger effect = lower value 0.921 | locus YML070W, strain DAK1, stronger effect = lower value 0.956 | locus YMR001C, strain CDC5, stronger effect = lower value 0.978 | locus YMR205C, strain PFK2 (second series), stronger effect = lower value 0.967 | locus YMR277W, strain FCP1, stronger effect = lower value 0.976 | locus YNL006W, strain LST8, stronger effect = lower value 0.987 | locus YNL020C, strain ARK1, stronger effect = lower value 0.956 | locus YNL161W, strain CBK1, stronger effect = lower value 0.98 | locus YNL183C, strain NPR1, stronger effect = lower value 1.02 | locus YNL207W, strain RIO2, stronger effect = lower value 0.965 | locus YNL222W, strain SSU72, stronger effect = lower value 0.982 | locus YNL307C, strain MCK1 (second series), stronger effect = lower value 0.927 | locus YOL078W, strain AVO1, stronger effect = lower value 0.972 | locus YOL136C, strain PFK27, stronger effect = lower value 0.919 | locus YOR061W, strain CKA2, stronger effect = lower value 0.961 | locus YOR119C, strain RIO1, stronger effect = lower value 1.01 | locus YOR231W, strain MKK1, stronger effect = lower value 0.964 | locus YOR329C, strain SCD5, stronger effect = lower value 0.984 | locus YPL031C, strain PHO85, stronger effect = lower value 0.968 | locus YPL153C, strain RAD53, stronger effect = lower value 0.953 | locus YPL204W, strain HRR25, stronger effect = lower value 0.943 | locus YPL209C, strain IPL1, stronger effect = lower value 0.982 | locus YPR025C, strain CCL1, stronger effect = lower value 0.982 | locus YPR106W, strain ISR1, stronger effect = lower value 0.983 | locus YPR111W, strain DBF20, stronger effect = lower value 0.961 | strain NNK1, stronger effect = lower value 0.975 | strain TSCII, stronger effect = lower value 0.976

COc1ccc(-c2cc(=O)c3c(O)c(OC)c(OC)c(OC)c3o2)cc1
inactive: locus YAL021C, strain ccr4, stronger effect = lower value 0.987 | locus YAL026C, strain drs2, stronger effect = lower value 0.988 | locus YAL030W, strain snc1, stronger effect = lower value 1 | locus YBL061C, strain skt5, stronger effect = lower value 0.99 | locus YBR009C, strain hhf1, stronger effect = lower value 0.995 | locus YBR023C, strain chs3, stronger effect = lower value 0.993 | locus YBR171W, strain sec66, stronger effect = lower value 0.999 | locus YBR231C, strain swc5, stronger effect = lower value 0.986 | locus YBR279W, strain paf1, stronger effect = lower value 0.999 | locus YCL011C, strain gbp2, stronger effect = lower value 0.987 | locus YCL016C, strain dcc1, stronger effect = lower value 0.968 | locus YCL069W, strain vba3, stronger effect = lower value 0.983 | locus YCR088W, strain abp1, stronger effect = lower value 0.996 | locus YDL005C, strain med2, stronger effect = lower value 0.986 | locus YDL040C, strain nat1, stronger effect = lower value 0.993 | locus YDR001C, strain nth1, stronger effect = lower value 0.992 | locus YDR069C, strain doa4, stronger effect = lower value 0.976 | locus YDR137W, strain rgp1, stronger effect = lower value 1 | locus YDR159W, strain sac3, stronger effect = lower value 1 | locus YDR195W, strain ref2 0.953 | locus YDR297W, strain sur2, stronger effect = lower value 0.987 | locus YDR334W, strain swr1, stronger effect = lower value 0.977 | locus YDR335W, strain msn5, stronger effect = lower value 0.995 | locus YDR392W, strain spt3, stronger effect = lower value 0.991 | locus YEL003W, strain gim4, stronger effect = lower value 0.984 | locus YEL037C, strain rad23, stronger effect = lower value 0.992 | locus YEL061C, strain CIN8 (second series), stronger effect = lower value 0.998 | locus YER015W, strain faa2, stronger effect = lower value 0.989 | locus YER016W, strain bim1, stronger effect = lower value 0.998 | locus YER111C, strain swi4, stronger effect = lower value 0.997 | locus YER155C, strain BEM2 (second series), stronger effect = lower value 0.978 | locus YFR010W, strain ubp6, stronger effect = lower value 1 | locus YGL167C, strain pmr1, stronger effect = lower value 0.995 | locus YGL173C, strain kem1, stronger effect = lower value 1.02 | locus YGL227W, strain vid30, stronger effect = lower value 1 | locus YGL240W, strain doc1, stronger effect = lower value 1 | locus YGL253W, strain hxk2, stronger effect = lower value 1 | locus YHR013C, strain ard1, stronger effect = lower value 0.971 | locus YHR027C, strain rpn1, stronger effect = lower value 0.964 | locus YHR142W, strain chs7, stronger effect = lower value 0.986 | locus YJL092W, strain hpr5, stronger effect = lower value 0.99 | locus YJL095W, strain BCK1 (second series), stronger effect = lower value 1 | locus YJL115W, strain asf1, stronger effect = lower value 0.979 | locus YJL129C, strain trk1, stronger effect = lower value 0.979 | locus YJL154C, strain vps35, stronger effect = lower value 0.988 | locus YJL164C, strain tpk1, stronger effect = lower value 1.01 | locus YJL166W, strain qcr8, stronger effect = lower value 0.998 | locus YJL187C, strain SWE1, stronger effect = lower value 0.995 | locus YKL160W, strain elf1, stronger effect = lower value 0.972 | locus YKR026C, strain gcn3, stronger effect = lower value 1.01 | locus YKR091W, strain srl3, stronger effect = lower value 0.994 | locus YLL001W, strain dnm1, stronger effect = lower value 0.999 | locus YLL026W, stronger effect = lower value 0.983 | locus YLL041C, strain sdh2, stronger effect = lower value 0.982 | locus YLR027C, strain aat2, stronger effect = lower value 0.991 | locus YLR221C, strain rsa3, stronger effect = lower value 0.992 | locus YLR258W, strain gsy2, stronger effect = lower value 0.982 | locus YLR262C, strain YPT6 (second series), stronger effect = lower value 1 | locus YLR320W, strain mms22, stronger effect = lower value 1 | locus YLR342W, strain FKS1, stronger effect = lower value 0.99 | locus YLR357W, strain rsc2, stronger effect = lower value 0.97 | locus YLR370C, strain arc18, stronger effect = lower value 0.983 | locus YLR384C, strain iki3, stronger effect = lower value 0.99 | locus YML120C, strain ndi1, stronger effect = lower value 0.992 | locus YMR058W, strain fet3, stronger effect = lower value 0.976 | locus YMR125W, strain sto1, stronger effect = lower value 0.974 | locus YMR129W, stronger effect = lower value 0.989 | locus YMR205C, strain PFK2, stronger effect = lower value 0.997 | locus YMR231W, strain pep5, stronger effect = lower value 1.01 | locus YNL071W, strain lat1, stronger effect = lower value 1 | locus YNL209W, strain ssb2, stronger effect = lower value 0.984 | locus YNL248C, strain rpa49, stronger effect = lower value 0.969 | locus YNL322C, strain KRE1 (second series), stronger effect = lower value 1.01 | locus YNR049C, strain mso1, stronger effect = lower value 0.984 | locus YOR001W, strain rrp6, stronger effect = lower value 0.998 | locus YOR070C, strain gyp1, stronger effect = lower value 0.99 | locus YOR080W, strain dia2, stronger effect = lower value 0.984 | locus YOR083W, strain WHI5, stronger effect = lower value 0.993 | locus YOR106W, strain vam3, stronger effect = lower value 0.955 | locus YOR265W, strain rbl2, stronger effect = lower value 0.983 | locus YOR270C, strain vph1, stronger effect = lower value 1.01 | locus YOR290C, strain snf2, stronger effect = lower value 0.955 | locus YPL051W, strain arl3, stronger effect = lower value 0.981 | locus YPL078C, strain atp4, stronger effect = lower value 0.991 | locus YPL106C, strain sse1, stronger effect = lower value 0.981 | locus YPL240C, strain hsp82, stronger effect = lower value 0.99
